Results on one compound are retold here after ChEMBL document CHEMBL1201862, “PubChem BioAssay data set” (2004).

The term IC90 denotes the concentration at which the effect reaches the 90% level.

Each structure is given as a SMILES string. Entries with a potency or affinity are not part of this list. Bounds are passed on as bounds.

The experiment is described as follows: A High Throughput Confirmatory Assay used to Identify Novel Compounds that Inhibit Mycobacterium Tuberculosis in the absence of Glycerol using Purified and Synthesized Compounds (4). It counts as functional.

Consider `Cc1cc(Br)ccc1NC(=O)c1cnc(N2CCN(c3ccccn3)CC2)c2ccccc12`, for which the concentration for an effect of 90% (IC90) is > 51.1 µM (active).
